Among the test systems are DU-145 prostate; K-562 leukemia; MALME-3M melanoma; MDA-MB-231 breast; RXF 393 renal; SF-268 CNS; SF-295 CNS; SF-539 CNS; UACC-257 melanoma; M14 melanoma; HCT-15 colon; HT29 colon; SNB-75 CNS; SNB-19 CNS; U251 CNS; PC-3 prostate; SK-MEL-5 melanoma; UACC-62 melanoma; LOX IMVI melanoma; SK-MEL-28 melanoma.
Common to all, as to experiment: NCI-60 one-dose screen, 48 h (100 = growth as untreated, 0 = no growth, -100 = all killed)
Conditions in all cases: 10 µM unless noted

Structures are written as SMILES. This is part of a sample that, as a whole, favours compounds with a hit. Of some 83,000 tested, about 20% had one in any assay.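 In brief: 96-well plates, 48 h treatment, single concentration, percent growth endpoint.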 A number with no mark means an inactive call. Activity calls are given as the source filed them. Rule for the calls: active = growth percent below 10; inactive = the rest.

On to `Cc1ccc(NC(=O)N[C@@H](Cc2cc(F)cc(F)c2)C(=O)N[C@@H]2C(=O)N3CCC[C@H]3C(=O)N3CCCC[C@H]3C(=O)N[C@@H](C)C(=O)N3C[C@H](C)C[C@H]3C(=O)O[C@H]2C)cc1`, for which the growth in the experiment with DU-145 prostate was 28.8%; in the experiment with K-562 leukemia, 14.3%; in the experiment on MALME-3M melanoma it was 35%; with MDA-MB-231 breast it was 4.01% (active); with RXF 393 renal, 28.8%; in the experiment with SF-268 CNS, 28.8%. The growth is 18.5% in the experiment on SF-295 CNS; 48.6% with SF-539 CNS; 18% in the experiment on UACC-257 melanoma; 34% in the experiment with M14 melanoma; 14.7% in the experiment on HCT-15 colon; 30.3% in the experiment on HT29 colon. For the same compound, the growth in the experiment on SNB-75 CNS was 10.7%; in the experiment on SNB-19 CNS it was 22%; in the experiment on U251 CNS, 29.8%; with PC-3 prostate, 16.1%; in the experiment with SK-MEL-5 melanoma, 10.8%; in the experiment on UACC-62 melanoma, 25.8%. In addition, the growth in the experiment with LOX IMVI melanoma is 38.2%; with SK-MEL-28 melanoma it was 39.4%.

For `CC1=CC[C@@H]2C(C)(C)[C@@H](O)CC[C@@]2(C)[C@@H]1COc1ccc2ccc(=O)oc2c1`, the growth in the experiment with DU-145 prostate is 68.9%; in the experiment on K-562 leukemia, 36%; in the experiment with MALME-3M melanoma, 72.3%; with MDA-MB-231 breast, 78.7%; with RXF 393 renal, 65%; in the experiment on SF-268 CNS, 66.1%. The growth in the experiment on SF-295 CNS was 46.5%; in the experiment with SF-539 CNS, 85.6%; in the experiment with UACC-257 melanoma it was 102%; with M14 melanoma, 76.9%; in the experiment with HCT-15 colon it was 29.4%; in the experiment with HT29 colon it was 70.5%. Further, the growth in the experiment with SNB-75 CNS is 62.1%; in the experiment on SNB-19 CNS it was 81.2%; in the experiment on U251 CNS it was 67.9%; in the experiment on PC-3 prostate, 30.6%; in the experiment with SK-MEL-5 melanoma it was 28.7%; with UACC-62 melanoma, 22.9%. The figures for the growth in the experiment with LOX IMVI melanoma and with SK-MEL-28 melanoma were 52.2% and 91.4%, respectively.

For `COc1ccc2nc3cc(Cl)ccc3c(Nc3ccc(O)c(CN4CCCC4)c3)c2c1`, the growth is -9.64% (active) with DU-145 prostate; -6.52% (active) in the experiment with K-562 leukemia; -86.6% (active) with MALME-3M melanoma; 11.7% with MDA-MB-231 breast; -84% (active) in the experiment with RXF 393 renal; 38.5% in the experiment on SF-268 CNS. Also, the growth in the experiment on SF-295 CNS was 8.91% (active); in the experiment with SF-539 CNS, -87.4% (active); with UACC-257 melanoma, -81.1% (active); with M14 melanoma, -83.2% (active); in the experiment on HCT-15 colon, 0.129% (active); with HT29 colon, -22.8% (active). The growth in the experiment with SNB-75 CNS was 31.5%; in the experiment on SNB-19 CNS, 62.5%; with U251 CNS it was 0.559% (active); in the experiment with PC-3 prostate it was 24.2%; with SK-MEL-5 melanoma it was 41.1%; with UACC-62 melanoma, 51.9%. Besides, the growth in the experiment on LOX IMVI melanoma was -68.6% (active); in the experiment on SK-MEL-28 melanoma, 82.9%.

Consider `Oc1cc(Nc2ccnc3cc(Cl)ccc23)c2ncccc2c1`, for which the growth in the experiment on DU-145 prostate was 58.4%; with K-562 leukemia, 76.6%; in the experiment with MALME-3M melanoma, 52%; with MDA-MB-231 breast, 14.8%; with RXF 393 renal it was 68.6%; with SF-268 CNS it was 73.8%. The growth is 108% in the experiment with SF-295 CNS; 93.9% in the experiment with SF-539 CNS; 82.2% with UACC-257 melanoma; 75.8% in the experiment on M14 melanoma; 82% in the experiment on HCT-15 colon; 109% in the experiment on HT29 colon. The growth with SNB-75 CNS is 53.2%; in the experiment with SNB-19 CNS it was 78.4%; with U251 CNS it was 77.1%; in the experiment on PC-3 prostate, 59.1%; in the experiment with SK-MEL-5 melanoma, 79.2%; in the experiment on UACC-62 melanoma, 81.4%. For the same compound, the growth is 72.7% in the experiment on LOX IMVI melanoma and 81.5% with SK-MEL-28 melanoma.

`Cc1cccc([N+](=O)[O-])c1I`: the growth is 116% with DU-145 prostate; 141% with K-562 leukemia; 116% in the experiment on MALME-3M melanoma; 102% in the experiment on MDA-MB-231 breast; 111% in the experiment with RXF 393 renal; 105% in the experiment on SF-268 CNS. Also, the growth in the experiment on SF-295 CNS was 101%; in the experiment on SF-539 CNS, 105%; with UACC-257 melanoma, 96.7%; in the experiment with M14 melanoma it was 108%; with HCT-15 colon, 113%; in the experiment with HT29 colon it was 106%. Further, the growth with SNB-75 CNS is 94.9%; in the experiment with SNB-19 CNS, 106%; with U251 CNS, 93.8%; with PC-3 prostate it was 85.5%; with SK-MEL-5 melanoma it was 109%; in the experiment on UACC-62 melanoma, 107%. The growth with LOX IMVI melanoma is 101%; in the experiment on SK-MEL-28 melanoma, 114%.

In the case of `CN(C)Cc1ccc[nH]1`, the growth in the experiment with DU-145 prostate was 115%; in the experiment on K-562 leukemia, 113%; in the experiment on MALME-3M melanoma it was 126%; in the experiment with MDA-MB-231 breast, 77.6%; with RXF 393 renal, 95.3%; with SF-268 CNS, 103%. For the same compound, the growth in the experiment on SF-295 CNS was 90.1%; in the experiment on SF-539 CNS, 92.3%; in the experiment with UACC-257 melanoma it was 0.0923% (active); with M14 melanoma, 93.2%; with HCT-15 colon, 102%; in the experiment with HT29 colon, 114%. The growth in the experiment on SNB-75 CNS is 92.5%; with SNB-19 CNS, 97.7%; in the experiment with U251 CNS, 108%; in the experiment on PC-3 prostate, 99.2%; in the experiment on SK-MEL-5 melanoma, 102%; in the experiment with UACC-62 melanoma, 91.6%. Also, the figures for the growth with LOX IMVI melanoma and in the experiment on SK-MEL-28 melanoma were 81.3% and 107%, respectively.

As to `COc1ccccc1S(=O)Nc1ccccc1` (stereo not given), the growth was 116% with DU-145 prostate; 104% in the experiment on K-562 leukemia; 86.2% with MALME-3M melanoma; 92.5% in the experiment with MDA-MB-231 breast; 100% in the experiment on RXF 393 renal; 100% in the experiment with SF-268 CNS. The growth was 98.5% with SF-295 CNS; 109% in the experiment on SF-539 CNS; 78.4% in the experiment on UACC-257 melanoma; 111% in the experiment on M14 melanoma; 102% in the experiment on HCT-15 colon; 91.4% with HT29 colon. In addition, the growth in the experiment with SNB-75 CNS was 87.4%; with SNB-19 CNS it was 99.5%; in the experiment on U251 CNS, 91%; in the experiment on PC-3 prostate it was 87.2%; with SK-MEL-5 melanoma it was 96.8%; in the experiment with UACC-62 melanoma, 94.1%. The growth was 99.4% with LOX IMVI melanoma and 114% in the experiment on SK-MEL-28 melanoma.
